Records with an inconclusive call do not appear. Calls of active or inactive are those of the source. Unless noted, calls follow the shape of the dose curve; as a rule, active = well fitted curve in the direction sought with a large enough effect in the repeat runs; inconclusive = weak or mixed curves; inactive = no such curve, though single readings can be large; an effect the other way counts as inactive or inconclusive.
Assays:
[1] = qHTS assay for small molecule agonists of the p53 signaling pathway (AID 651631; calls by dose curve; also: nearly all actives have a fitted effect of over 15% in size; also: potency is read from the fitted curve at half-maximal effect)
In short: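 Readout was fluorescence from the LiveBLAzer FRET substrate, applied for 2 h at room temperature after 16 h compound exposure at 37 °C. Cells were the p53RE-bla HCT-116 line, with beta-lactamase driven by p53 response elements.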

[2] = qHTS assay for small molecules that induce genotoxicity in human embryonic kidney cells expressing luciferase-tagged ATAD5 (AID 651632); also: nearly all actives have a fitted effect of over 15% in size
In short: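 ATAD5-luc HEK293T, 2,000 cells/well; cpd or DMSO pin-transferred; 16 hr, 37C/5% CO2; Amplite 30 min RT; luminescence.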

[3] = qHTS assay for small molecule agonists of the p53 signaling pathway - cell viability (AID 651633; calls by dose curve; also: series mostly up to about 83 µM; nearly all actives have a fitted effect of over 30% in size)
In short: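 p53RE-bla cells were treated with compound for 16 hours at 37 C. Cytotoxicity was then measured as CellTiter-Glo luminescence after 30 min at room temperature.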

[4] = qHTS assay for small molecules that induce genotoxicity in human embryonic kidney cells expressing luciferase-tagged ATAD5 - cell viability (AID 651634; calls by dose curve; also: nearly all actives have a fitted effect of over 25% in size)
In short: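 Fluorescence from CellTiter-Fluor, reporting protease activity within live cells, served as the viability read-out. HEK293T cells carrying luciferase-tagged ATAD5 had been treated with compound for 15.5 hr at 37C.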

[5] = qHTS assay for small molecule disruptors of the mitochondrial membrane potential - cell viability (AID 720634; calls by dose curve;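 also: human HepG2 liver cancer cells; series mostly up to about 83 µM; nearly all actives have a fitted effect of over 20% in size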)
In short: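 Cells: HepG2, 2,000/well, attached overnight. Compound 1 hr, 37 C/5% CO2. +m-MPI dye, +CellTiter-Glo 30 min RT. Readout: luminescence (ATP).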

[6] = qHTS assay for small molecule disruptors of the mitochondrial membrane potential (AID 720635); also: potency is read from the fitted curve at half-maximal effect
In short: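 HepG2 cells exposed to compound 1 hr at 37C, then Mito-MPS dye 30 min. Ratio read of aggregate (540/590 nm) versus monomer (490/535 nm) fluorescence.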

[7] = qHTS assay to test for compound auto fluorescence at 590 nm (red) in HepG2 cells (AID 720674)
In short: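 Fluorescence at 590 nm emission following 540 nm excitation was recorded from HepG2 wells one hour after compound transfer, with DMSO-only wells as vehicle and Rose Bengal sodium equivalency as the scale.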

[8] = qHTS assay to test for compound auto fluorescence at 535 nm (green) in HepG2 cells (AID 720675)
[9] = qHTS assay to test for compound auto fluorescence at 460 nm (blue) in HEK293 cells (AID 720678)
In short: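 After cell attachment (4-5 hr, 37C), compounds were pinned onto HEK293 monolayers in 10% dialyzed FBS medium. The blue channel (405/460 nm) was read following overnight culture. Equivalency was calculated against triamterene.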

[10] = qHTS assay to test for compound auto fluorescence at 535 nm (green) in HEK293 cells (AID 720680)
[11] = qHTS assay to test for compound auto fluorescence at 460 nm (blue) in HEK293 cell free culture (AID 720681)
In short: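 Compounds were added to cell-free DMEM with 10% FBS and fluorescence read directly. The blue channel used 405 nm excitation and 460 nm emission, with triamterene as the reference fluorophore.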

[12] = qHTS assay to test for compound auto fluorescence at 535 nm (green) in HEK293 cell free culture (AID 720682)
In short: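 Compounds were pin-transferred into cell-free DMEM with 10% FBS, and green fluorescence was read at excitation 485 nm and emission 535 nm. Intensities were expressed as fluorescein-equivalent values.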

[13] = qHTS assay to test for compound auto fluorescence at 590 nm (red) in HEK293 cell free culture (AID 720683)
In short: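 Cell-free wells of DMEM with 10% FBS received compound, and intrinsic fluorescence was read at excitation/emission 540/590 nm. Values expressed as equivalence to Rose Bengal sodium.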

[14] = qHTS assay to test for compound auto fluorescence at 590 nm (red) in HepG2 cell free culture (AID 720684)
In short: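 Compounds are added to culture medium (MEM, 10% FBS) lacking cells, then fluorescence is read at excitation 540 nm, emission 590 nm, with Rose Bengal sodium as the equivalency standard.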

[15] = qHTS assay to test for compound auto fluorescence at 460 nm (blue) in HepG2 cell free culture (AID 720685)
In short: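 Compound (23 nL) or DMSO pinned into cell-free MEM with 10% FBS; blue fluorescence read at 405/460 nm excitation/emission, expressed as auto-fluorescence equivalency to triamterene.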

[16] = qHTS assay to test for compound auto fluorescence at 535 nm (green) in HepG2 cell free culture (AID 720686)
[17] = qHTS assay to test for compound auto fluorescence at 460 nm (blue) in HepG2 cells (AID 720687)
In short: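 HepG2 cells in MEM with 10% FBS, attached overnight at 37 C, were exposed to compound or DMSO for 1 hr at 37 C, 5% CO2. Blue fluorescence was read at 405/460 nm, with triamterene as reference fluorophore.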

[18] = target: Glucocorticoid receptor (Homo sapiens) (UniProt P04150); test: qHTS assay to identify small molecule agonists of the glucocorticoid receptor (GR) signaling pathway (AID 720691; active = well fitted activation curve with a large enough effect in the signal ratio in the repeat runs, not every such curve was filed as active; the % refers to the signal ratio)
In short: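 Fluorescence intensity from LiveBLAzer B/G FRET substrate (2 h, room temperature) reports beta-lactamase expression driven by the glucocorticoid response element in GR-bla HeLa cells after 18 h compound exposure at 37 C.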

[19] = target: Glucocorticoid receptor (Homo sapiens) (UniProt P04150); test: qHTS assay to identify small molecule antagonists of the glucocorticoid receptor (GR) signaling pathway (AID 720692; active = well fitted inhibition curve with a large enough effect in the signal ratio in the repeat runs, not every such curve was filed as active; the % refers to the signal ratio)
In short: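 HeLa GR-bla cells; cmpd + dex 5 nM final, 18 h 37 C; LiveBLAzer B/G FRET substrate 2 h RT; fluorescence intensity read. Antagonist mode, qHTS.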

[20] = qHTS assay to test for compound auto fluorescence at 590 nm (red) in HEK293 cells (AID 720679)
In short: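 Plates of HEK293 cells (10% dialyzed FBS) are treated with 23 nL compound or DMSO vehicle after a 4-5 hr attachment period, incubated overnight at 37C, and read for red fluorescence at 540/590nm.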
% is scaled to controls: 0 for no effect and ±100 for the full control effect.

Chain of Glucocorticoid receptor (Homo sapiens) (P04150 whole entry, looked up): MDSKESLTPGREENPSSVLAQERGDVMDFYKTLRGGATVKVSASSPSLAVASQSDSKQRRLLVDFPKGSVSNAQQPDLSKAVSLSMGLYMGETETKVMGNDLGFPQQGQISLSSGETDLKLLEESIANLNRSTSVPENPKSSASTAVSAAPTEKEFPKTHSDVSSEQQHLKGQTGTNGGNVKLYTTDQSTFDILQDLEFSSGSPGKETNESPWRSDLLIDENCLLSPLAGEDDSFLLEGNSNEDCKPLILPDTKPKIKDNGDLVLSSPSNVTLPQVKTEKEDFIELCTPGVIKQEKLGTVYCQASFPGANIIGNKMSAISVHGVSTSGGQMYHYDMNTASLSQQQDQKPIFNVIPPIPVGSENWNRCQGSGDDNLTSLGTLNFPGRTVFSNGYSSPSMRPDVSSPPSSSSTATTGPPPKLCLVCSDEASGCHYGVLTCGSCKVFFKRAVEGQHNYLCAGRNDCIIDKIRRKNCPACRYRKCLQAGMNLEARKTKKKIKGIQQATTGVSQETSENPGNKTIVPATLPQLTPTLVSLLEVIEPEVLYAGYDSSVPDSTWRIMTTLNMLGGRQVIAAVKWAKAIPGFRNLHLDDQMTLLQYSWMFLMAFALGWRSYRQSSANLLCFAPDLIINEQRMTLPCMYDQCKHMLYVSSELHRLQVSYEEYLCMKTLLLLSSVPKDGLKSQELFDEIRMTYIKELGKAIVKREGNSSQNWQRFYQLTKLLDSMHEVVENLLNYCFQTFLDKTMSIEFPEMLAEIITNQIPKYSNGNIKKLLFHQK

CCCOC(=O)c1ccc(C(=O)OCCC)nc1
inactive: Potency [1] | Potency [2] | Potency [3] | Potency [4] | Potency [5] | Potency [6] | outcome [7] | outcome [8] | Potency [9] | outcome [10] | Potency [11] | outcome [12] | outcome [13] | outcome [14] | Potency [15] | outcome [16] | Potency [17] | Potency [18] | Potency [19]

CCCCCCCCCCCCCCCCBr
inactive: Potency [1] | Potency [2] | Potency [3] | Potency [4] | Potency [5] | fluorescence, relative to Rose Bengal [7] 0.0532% [at 18.6 µM] | fluorescence, % of fluorescein control [8] 0.118% [at 18.6 µM] | fluorescence, % of triamterene [9] -0.0281% [at 18.6 µM] | fluorescence, % of fluorescent control [20] -0.108% [at 18.6 µM] | fluorescence, % of fluorescein [10] -0.0178% [at 18.6 µM] | fluorescence, % of fluorescent control [11] 0.102% [at 18.6 µM] | activity change [12] 0.0082% [at 18.6 µM] | fluorescence, % of fluorescent control [13] 0.0252% [at 18.6 µM] | fluorescence, % of Rose Bengal [14] 0.119% [at 18.6 µM] | fluorescence, % of fluorescent control [15] -0.0045% [at 18.6 µM] | fluorescence, % of fluorescein control [16] 0.0028% [at 18.6 µM] | fluorescence, % of fluorescent control [17] -0.0027% [at 18.6 µM]

CCC(=O)Oc1ccc(/C(CC)=C(\CC)c2ccc(OC(=O)CC)cc2)cc1
inactive: Potency [2] | Potency [3] | Potency [4] | Potency [5] | outcome [7] | outcome [8] | Potency [9] | outcome [20] | outcome [10] | Potency [11] | outcome [12] | outcome [13] | outcome [14] | Potency [15] | outcome [16]
active: Potency [1] 15.4 µM | Potency [6] 8.63 µM

Fc1c(F)c(F)c(Br)c(F)c1F
inactive: Potency [1] | Potency [2] | Potency [3] | Potency [4] | Potency [5] | Potency [6] | outcome [8] | Potency [9] | outcome [20] | outcome [10] | Potency [11] | outcome [12] | outcome [13] | outcome [14] | Potency [15] | outcome [16]

CCC(C)(O)CCC=C(C)C (stereo not drawn)
inactive: Potency [1] | Potency [2] | Potency [3] | Potency [4] | Potency [5] | Potency [6] | outcome [7] | outcome [8] | Potency [9] | outcome [10] | Potency [11] | outcome [12] | outcome [13] | outcome [14] | Potency [15] | outcome [16] | Potency [17] | Potency [18] | Potency [19]

CCOC(=O)/C=C/C(=O)O
inactive: Potency [1] | Potency [2] | Potency [3] | Potency [4] | Potency [5] | Potency [6] | outcome [7] | outcome [8] | Potency [9] | outcome [20] | outcome [10] | Potency [11] | outcome [12] | outcome [13] | outcome [14] | Potency [15] | outcome [16] | Potency [17]

CCCOCCOCCO
inactive: Potency [1] | Potency [2] | Potency [3] | Potency [4] | Potency [5] | Potency [6] | outcome [7] | outcome [8] | Potency [9] | outcome [20] | outcome [10] | Potency [11] | outcome [12] | outcome [13] | outcome [14] | Potency [15] | outcome [16] | Potency [17] | Potency [18] | Potency [19]

NCC1CCCC(CN)C1 (stereo not drawn)
inactive: Potency [1] | Potency [2] | Potency [3] | Potency [4] | Potency [5] | Potency [6] | outcome [7] | outcome [8] | Potency [9] | outcome [10] | Potency [11] | outcome [12] | outcome [13] | outcome [14] | Potency [15] | Potency [17] | Potency [18] | Potency [19]

CC(CCO)CCc1ccccc1 (stereo not drawn)
inactive: Potency [1] | Potency [2] | Potency [3] | Potency [4] | Potency [5] | Potency [6] | outcome [7] | outcome [8] | Potency [9] | outcome [20] | outcome [10] | Potency [11] | outcome [12] | outcome [13] | outcome [14] | Potency [15] | outcome [16] | Potency [17] | Potency [18] | Potency [19]

C=C(C)C(=O)OCCOC(=O)CC(C)=O
inactive: Potency [1] | Potency [2] | Potency [3] | Potency [4] | Potency [5] | Potency [6] | outcome [7] | outcome [8] | Potency [9] | outcome [20] | outcome [10] | Potency [11] | outcome [12] | outcome [13] | outcome [14] | Potency [15] | outcome [16] | Potency [17] | Potency [18] | Potency [19]

O=C(O)c1ccc(CO)o1
inactive: Potency [1] | Potency [2] | Potency [3] | Potency [4] | Potency [5] | Potency [6] | outcome [7] | outcome [8] | Potency [9] | outcome [20] | outcome [10] | Potency [11] | outcome [12] | outcome [13] | outcome [14] | Potency [15] | outcome [16] | Potency [17] | Potency [18] | Potency [19]

Cc1cnc(C)c(C)n1
inactive: Potency [1] | Potency [2] | Potency [3] | Potency [4] | Potency [5] | Potency [6] | outcome [7] | outcome [8] | Potency [9] | outcome [10] | Potency [11] | outcome [12] | outcome [13] | outcome [14] | Potency [15] | outcome [16] | Potency [17] | Potency [18] | Potency [19]

— PubChem BioAssay (Tox21)
